# Biological target: Neurogenic locus notch homolog protein 2 (Homo sapiens) (UniProt Q04721)
# Assay: Notch2 binders on small-molecule microarrays, primary screen, biochemical, small-molecule microarray, 635 nm fluorescence, stem cell growth factors (AID 1073)
# Conditions: Notch2 binding, higher = more signal
# Neurogenic locus notch homolog protein 2 (Homo sapiens), sequence (Q04721 whole entry, looked up): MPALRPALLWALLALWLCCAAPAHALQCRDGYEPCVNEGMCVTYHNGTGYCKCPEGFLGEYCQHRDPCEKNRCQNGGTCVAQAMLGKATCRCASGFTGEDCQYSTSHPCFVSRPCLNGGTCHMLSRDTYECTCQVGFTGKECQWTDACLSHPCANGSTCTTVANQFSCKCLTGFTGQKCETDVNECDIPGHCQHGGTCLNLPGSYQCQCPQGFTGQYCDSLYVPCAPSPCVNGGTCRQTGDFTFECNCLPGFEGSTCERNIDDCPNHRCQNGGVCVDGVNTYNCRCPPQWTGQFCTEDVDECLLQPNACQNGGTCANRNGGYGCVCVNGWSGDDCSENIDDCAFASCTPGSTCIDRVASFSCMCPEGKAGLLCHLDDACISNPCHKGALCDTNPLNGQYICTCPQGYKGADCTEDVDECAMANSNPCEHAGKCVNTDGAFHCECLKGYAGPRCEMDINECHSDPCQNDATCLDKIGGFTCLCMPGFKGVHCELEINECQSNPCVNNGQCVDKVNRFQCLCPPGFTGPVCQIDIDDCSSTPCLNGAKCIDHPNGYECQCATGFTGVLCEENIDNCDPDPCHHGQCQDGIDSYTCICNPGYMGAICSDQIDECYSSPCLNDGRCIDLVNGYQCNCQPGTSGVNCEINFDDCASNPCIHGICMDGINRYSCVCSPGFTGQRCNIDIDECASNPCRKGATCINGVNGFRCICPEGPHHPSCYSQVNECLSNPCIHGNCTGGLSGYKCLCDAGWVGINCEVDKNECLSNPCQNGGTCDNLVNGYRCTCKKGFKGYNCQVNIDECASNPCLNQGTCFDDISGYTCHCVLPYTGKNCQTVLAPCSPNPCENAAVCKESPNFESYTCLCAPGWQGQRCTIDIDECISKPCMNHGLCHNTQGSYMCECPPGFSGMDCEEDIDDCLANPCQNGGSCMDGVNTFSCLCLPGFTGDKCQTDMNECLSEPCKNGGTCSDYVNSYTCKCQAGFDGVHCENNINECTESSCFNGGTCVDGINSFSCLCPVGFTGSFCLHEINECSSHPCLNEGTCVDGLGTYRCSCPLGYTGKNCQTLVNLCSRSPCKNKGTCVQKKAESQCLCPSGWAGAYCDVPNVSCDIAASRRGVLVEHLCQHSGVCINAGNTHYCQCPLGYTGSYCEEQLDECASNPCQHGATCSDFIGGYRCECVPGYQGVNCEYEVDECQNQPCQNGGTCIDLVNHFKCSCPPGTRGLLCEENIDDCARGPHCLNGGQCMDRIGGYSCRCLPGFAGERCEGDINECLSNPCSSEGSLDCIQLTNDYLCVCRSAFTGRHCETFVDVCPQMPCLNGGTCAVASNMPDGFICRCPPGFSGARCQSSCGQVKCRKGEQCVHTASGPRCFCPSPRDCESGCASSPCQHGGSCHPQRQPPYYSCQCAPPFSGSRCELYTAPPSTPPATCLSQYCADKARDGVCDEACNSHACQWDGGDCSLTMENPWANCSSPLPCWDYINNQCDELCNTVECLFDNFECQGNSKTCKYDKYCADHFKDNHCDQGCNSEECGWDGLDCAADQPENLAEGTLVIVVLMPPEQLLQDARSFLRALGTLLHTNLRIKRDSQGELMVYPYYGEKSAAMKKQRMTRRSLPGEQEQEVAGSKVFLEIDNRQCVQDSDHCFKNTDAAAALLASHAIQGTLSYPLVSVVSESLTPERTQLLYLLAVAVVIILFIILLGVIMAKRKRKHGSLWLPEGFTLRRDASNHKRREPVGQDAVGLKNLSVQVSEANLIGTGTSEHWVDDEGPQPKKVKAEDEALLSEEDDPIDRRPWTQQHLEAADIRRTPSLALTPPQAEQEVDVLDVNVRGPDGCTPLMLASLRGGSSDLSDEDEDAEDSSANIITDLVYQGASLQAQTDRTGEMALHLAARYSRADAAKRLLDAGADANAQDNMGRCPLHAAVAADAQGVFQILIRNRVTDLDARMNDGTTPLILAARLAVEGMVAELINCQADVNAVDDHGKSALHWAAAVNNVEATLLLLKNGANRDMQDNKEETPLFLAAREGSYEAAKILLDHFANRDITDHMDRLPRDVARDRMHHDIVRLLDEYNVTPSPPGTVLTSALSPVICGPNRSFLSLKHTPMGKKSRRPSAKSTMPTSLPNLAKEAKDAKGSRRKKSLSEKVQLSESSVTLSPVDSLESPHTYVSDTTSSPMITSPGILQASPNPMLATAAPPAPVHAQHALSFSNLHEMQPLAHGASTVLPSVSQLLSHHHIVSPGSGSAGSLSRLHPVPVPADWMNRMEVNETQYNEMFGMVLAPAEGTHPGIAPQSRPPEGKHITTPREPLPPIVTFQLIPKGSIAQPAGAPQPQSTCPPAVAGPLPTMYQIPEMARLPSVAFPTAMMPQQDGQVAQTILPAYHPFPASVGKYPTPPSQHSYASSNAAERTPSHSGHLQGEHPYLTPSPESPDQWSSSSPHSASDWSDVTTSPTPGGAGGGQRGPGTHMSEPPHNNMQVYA
row,SMILES,composite z-score
1,COC(=O)[C@@]1(Cc2ccccc2)[C@H]2c3cc(C(=O)N4CCCC4)n(Cc4ccc(OC(F)(F)F)cc4)c3C[C@H]2CN1C(=O)c1ccccc1,1.72
2,CO[C@H]1O[C@H](CO)[C@@H](OC(=O)c2ccc(Br)cc2)[C@@H]2OC(=O)[C@H](Cc3cccc(Br)c3)C/C=C/C[C@@H](Cc3cccc(Br)c3)C(=O)O[C@@H]12,1.43
3,Cc1ccc(N2C(=O)c3ccccc3[C@](C)(C(=O)NC(C)C)[C@@H]2c2ccc(CO)cc2)nc1,-1.61
4,NC(=O)[C@@H]1[C@H]2C(=O)O[C@H](c3ccccc3)[C@H](c3ccccc3)N2[C@H](c2ccccc2OCCO)[C@@]12C(=O)Nc1ccc(C#CCCO)cc12,0.0307
5,O=C1O[C@H](c2ccccc2)[C@H](c2ccccc2)N2[C@H]1[C@@H](C(=O)N1CCN(c3ncccn3)CC1)[C@]1(C(=O)Nc3ccc(C#CCCO)cc31)[C@H]2c1ccc(OCCO)cc1,1.53
6,CCCC=C(CCC)[C@@H](NS(=O)(=O)c1cccc2cccnc12)c1ccc(C(=O)OC)cc1,1.59

# Biological target: Pro-neuregulin-1, membrane-bound isoform (Homo sapiens) (UniProt Q02297)
# Sequence (Q02297 whole entry, looked up, canonical isoform): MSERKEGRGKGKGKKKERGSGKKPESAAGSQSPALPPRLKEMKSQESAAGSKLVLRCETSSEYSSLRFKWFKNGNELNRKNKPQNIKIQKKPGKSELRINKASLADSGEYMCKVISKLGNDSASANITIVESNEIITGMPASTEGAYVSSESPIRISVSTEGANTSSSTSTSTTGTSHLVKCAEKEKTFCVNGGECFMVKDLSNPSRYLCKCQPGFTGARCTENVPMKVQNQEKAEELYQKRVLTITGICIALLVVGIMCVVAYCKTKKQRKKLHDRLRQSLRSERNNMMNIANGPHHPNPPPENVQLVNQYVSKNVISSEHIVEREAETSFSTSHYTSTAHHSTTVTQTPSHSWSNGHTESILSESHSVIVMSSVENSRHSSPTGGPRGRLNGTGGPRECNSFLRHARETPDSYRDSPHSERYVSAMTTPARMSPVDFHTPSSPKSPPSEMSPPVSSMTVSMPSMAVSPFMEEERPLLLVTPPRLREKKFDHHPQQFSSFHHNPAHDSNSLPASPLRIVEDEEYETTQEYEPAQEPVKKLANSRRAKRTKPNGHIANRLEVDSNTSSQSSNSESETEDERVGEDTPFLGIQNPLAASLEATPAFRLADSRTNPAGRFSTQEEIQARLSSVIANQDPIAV
# Assay: NRG1 binders on small-molecule microarrays, primary screen, psychiatric disease protein project, biochemical, small-molecule microarray, fluorescence 635/667 (AID 1075);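 note: score combines 667 nm spot fluorescence with signal to noise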
# Conditions: NRG1 binding, 635 nm fluorescence, higher = more signal
row,SMILES,composite z-score
1,O=C1C[C@@](C(=O)O)(c2ccc([N+](=O)[O-])cc2)[C@@H](c2ccc(CO)cc2)N1CC12CC3CC(CC(C3)C1)C2,1.38
2,Cc1ccc(S[C@]2(C(=O)O)CC(=O)N(Cc3ccccc3C(F)(F)F)[C@@H]2c2ccc(CO)cc2)cc1,-0.343
3,COC(=O)c1ccc(OC)c(/C=C\CC(CCc2ccccc2)OC(C)=O)c1 (configuration not stated),-0.289
4,C#CCNS(=O)(=O)N(C)C,0.174
5,O=C1CSC(c2cccc([N+](=O)[O-])c2)N1c1ccccc1 (configuration not stated),0.146
6,CCN(CC)c1ccc(N2CC=CC34O[C@@H]5/C=C\CCCOC(=O)C5[C@H]3C(=O)N(CCCCCO)[C@@H]4C2=O)cc1 (some centres not stated),1.04
7,OCc1ccc(-c2cc[n+](Cc3cccc(OC(F)(F)F)c3)cc2)cc1,1.48
8,COCC1=C([C@H](O)CCc2ccccc2)[C@H](CO)[C@@H]2C(=O)N(C)C(=O)[C@@H]2C1,0.378
9,COC(=O)[C@@]1(Cc2ccc(F)cc2)[C@H]2c3cc(C(=O)N(C)C)n(Cc4ccc(C)c(F)c4F)c3C[C@H]2CN1C(=O)c1ccccc1,1.71
10,CCOC(=O)C[C@H]1[C@H](OC(=O)c2ccc(C(=O)c3ccccc3)cc2)[C@@H](NC(=O)C2CCCCC2)c2cc(OCCCO)ccc2N1C(=O)Cc1ccc(OC)cc1,0.556
11,CCCN1C(=O)[C@@]2(Cc3ccccc3)N=C(c3ccc(OCCCO)cc3)O[C@H]2c2ccccc21,0.602
12,O=C1C2C=CC(C(O)c3ccccn3)N(Nc3ccccc3)C2C(=O)N1c1ccccc1 (configuration not stated),1.65
13,COc1cc(C(O)C2C=CC3C(=O)N(C)C(=O)C3N2NC(=O)OC(C)(C)C)cc(OC)c1OC (configuration not stated),2.13
14,COCC(=C=CC[C@@H](O)c1ccccc1OCCO)C[C@@H](O)c1ccccn1,1.21
15,C[N+](C)(C)CCCC[C@@H]1NC(=O)[C@@H]2C[C@H](C(=O)O)[C@H](c3cccc(OCCO)c3)N2C1=O,-0.0567
16,C=CCC(OC(C)=O)[C@@H]1[C@@H](N(Cc2ccc(-c3cccc(C(F)(F)F)c3)o2)C(=O)c2cccc3ccccc23)c2cc(OCCCO)ccc2N1C(=O)c1ccc(-c2ccccc2)cc1 (some centres not stated),0.0252
17,COCCCNC(=O)[C@@]1(C)c2ccccc2C(=O)N(c2ccc(C)cn2)[C@H]1c1ccc(CO)cc1,0.906
18,COCCCNC(=O)[C@@]1(Cc2ccccc2CN=[N+]=[N-])N=C(c2ccc(OCCCO)cc2)O[C@H]1c1ccccc1N=[N+]=[N-],0.765

row,SMILES,composite z-score
1,CC1(C)[C@@H]2CC(C(O)C3C=CC4C(=O)N(c5ccccc5)C(=O)C4N3Nc3ccccc3F)=C[C@@H]1C2 (some centres not stated),1.28
2,CCOC(=O)C[C@H]1[C@H](OC(=O)Cc2ccc3c(c2)OCO3)[C@@H](NC(=O)c2ccccc2)c2cc(OCCCO)ccc2N1C(=O)c1ccc2ccccc2n1,0.485
3,C=CC[C@]1(C(=O)NCC(O)CO)N=C(c2ccc(OCCCO)cc2)O[C@H]1c1ccccc1N=[N+]=[N-] (some centres not stated),1.8
4,C=C(COC)C(=O)CC[C@H](OC(=O)c1ccccc1-c1ccccc1C(=O)O)c1ccc(OCCO)cc1,1.09
5,COC(=O)[C@@]1(Cc2ccc(OC)cc2)[C@H]2c3cc(C(=O)N(C)C)n(Cc4cc(F)c(F)c(F)c4)c3C[C@H]2CN1C(=O)c1ccccc1,1.81
6,C=CCC(OC(C)=O)[C@@H]1[C@@H](N(Cc2ccc(-c3ccccc3)cc2)C(=O)Cc2ccc(OC)cc2)c2cc(OCCCO)ccc2N1C(=O)c1ccc(-c2ccccc2)cc1 (some centres not stated),0.275
7,COc1ccc(CCNC(=O)[C@@H]2c3ccccc3C(=O)N(Cc3ccccc3)[C@H]2c2ccc(CO)cc2)cc1,-0.0744
8,COC(=O)C(CC#Cc1ccc2c(c1)[C@]1(C(=O)N2)[C@H](c2ccccc2OCCO)N2[C@H](c3ccccc3)[C@H](c3ccccc3)OC(=O)[C@H]2[C@@H]1C(=O)Nc1nc2ccccc2s1)C(=O)OC,1.47
9,COc1cc2c(cc1OC)CN(C(=O)[C@@H]1[C@H]3C(=O)O[C@H](c4ccccc4)[C@H](c4ccccc4)N3[C@H](c3ccc(OCCO)cc3)[C@@]13C(=O)Nc1ccc(C#CCCO)cc13)CC2,1.58
10,C[N+](C)(C)CCCCCCNC(=O)[C@H]1C[C@H]2C(=O)N3CCC[C@H]3C(=O)N2[C@H]1c1cccc(OCCO)c1,0.577
11,C=C(C(=O)CC[C@H](OC(=O)c1cccnc1)c1ccc(OCCO)cc1)C(C)C,0.19
12,C=C(COC)C(=O)CC[C@H](OC(=O)c1ccccc1-c1ccccc1C(=O)O)c1ccc(CO)o1,0.844
13,COC(=O)[C@@]1(Cc2ccccc2)[C@H]2c3cc(C(=O)N4CCCC4)n(Cc4ccc(OC(F)(F)F)cc4)c3C[C@H]2CN1C(=O)c1ccccc1,1.62
14,CO[C@H]1O[C@H](CO)[C@@H](OC(=O)c2ccc(Br)cc2)[C@@H]2OC(=O)[C@H](Cc3cccc(Br)c3)C/C=C/C[C@@H](Cc3cccc(Br)c3)C(=O)O[C@@H]12,1.43
15,Cc1ccc(N2C(=O)c3ccccc3[C@](C)(C(=O)NC(C)C)[C@@H]2c2ccc(CO)cc2)nc1,-1.55
16,NC(=O)[C@@H]1[C@H]2C(=O)O[C@H](c3ccccc3)[C@H](c3ccccc3)N2[C@H](c2ccccc2OCCO)[C@@]12C(=O)Nc1ccc(C#CCCO)cc12,0.352
17,O=C1O[C@H](c2ccccc2)[C@H](c2ccccc2)N2[C@H]1[C@@H](C(=O)N1CCN(c3ncccn3)CC1)[C@]1(C(=O)Nc3ccc(C#CCCO)cc31)[C@H]2c1ccc(OCCO)cc1,0.826
18,CCCC=C(CCC)[C@@H](NS(=O)(=O)c1cccc2cccnc12)c1ccc(C(=O)OC)cc1,0.136

# From PubChem BioAssay
